The record followed here is paper PMC11006913.

What all share (assay): PBM; 200 nM protein, PBS
Common to all, as to conditions: dsDNA, one strand shown

Test [1] concerns the target HOXB6 (Homo sapiens, UniProt P17509 132-218, K202E).
Test [2] addresses T1, NKX2-6 (Homo sapiens, UniProt A6NCS4 118-204).
T1 sequence: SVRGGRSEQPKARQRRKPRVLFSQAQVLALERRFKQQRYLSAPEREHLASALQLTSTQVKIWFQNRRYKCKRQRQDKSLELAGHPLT

The target of test [3] is T2, NKX2-6 (Homo sapiens, UniProt A6NCS4 118-204, F151L).
T2 sequence: T1 sequence with F34L

The target of test [4] is HOXB6 (Homo sapiens, UniProt P17509 132-218).
Sequence of HOXB6 (Homo sapiens, UniProt P17509 132-218) (P17509 132-218): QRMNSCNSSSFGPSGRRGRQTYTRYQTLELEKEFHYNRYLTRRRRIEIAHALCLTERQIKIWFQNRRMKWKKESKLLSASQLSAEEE
The target in test [5] is ALX1 (Homo sapiens, UniProt Q15699 118-204, L144V).
Sequence of ALX1 (Homo sapiens, UniProt Q15699 118-204, L144V) (Q15699 118-204 L144V): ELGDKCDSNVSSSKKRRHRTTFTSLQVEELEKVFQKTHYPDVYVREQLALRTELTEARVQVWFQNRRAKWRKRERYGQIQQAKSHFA
Test [6] addresses ALX1 (Homo sapiens, UniProt Q15699 118-204, L144R).
The target of test [7] is ALX1 (Homo sapiens, UniProt Q15699 118-204).
Sequence of ALX1 (Homo sapiens, UniProt Q15699 118-204) (Q15699 118-204): as the sequence (Q15699 118-204 L144V) above, with V27L counted along it
The target of test [8] is HOXA2 (Homo sapiens, UniProt O43364 129-215, R185T).
Sequence of HOXA2 (Homo sapiens, UniProt O43364 129-215, R185T) (O43364 129-215 R185T): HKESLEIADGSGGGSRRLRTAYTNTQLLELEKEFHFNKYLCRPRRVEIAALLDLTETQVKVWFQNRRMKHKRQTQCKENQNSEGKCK
For test [9], the target named is HOXA2 (Homo sapiens, UniProt O43364 129-215, R185K).
Sequence of HOXA2 (Homo sapiens, UniProt O43364 129-215, R185K) (O43364 129-215 R185K): as the sequence (O43364 129-215 R185T) above, with T57K counted along it
Test [10] concerns the target HOXA2 (Homo sapiens, UniProt O43364 129-215, Y150S).
Test [11] concerns the target HOXA2 (Homo sapiens, UniProt O43364 129-215).
Test [12] has as its target T3, SIX6 (Homo sapiens, UniProt O95475 114-200, L143I).
T3 sequence: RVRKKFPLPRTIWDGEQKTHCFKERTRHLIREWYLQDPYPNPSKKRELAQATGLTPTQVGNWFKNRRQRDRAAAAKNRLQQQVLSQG

Substitutions are numbered along the chain they refer to.

Sequence of HOXB6 (Homo sapiens, UniProt P17509 132-218, K202E) (P17509 132-218 K202E): as the sequence (P17509 132-218) above, with K71E counted along it
Sequence of HOXA2 (Homo sapiens, UniProt O43364 129-215) (O43364 129-215): as the sequence (O43364 129-215 R185T) above, with T57R counted along it
Sequence of ALX1 (Homo sapiens, UniProt Q15699 118-204, L144R) (Q15699 118-204 L144R): as the sequence (Q15699 118-204 L144V) above, with V27R counted along it
Sequence of HOXA2 (Homo sapiens, UniProt O43364 129-215, Y150S) (O43364 129-215 Y150S): as the sequence (O43364 129-215 R185T) above, with Y22S, T57R counted along it

As for GGACCCCC, the binding signal is 8.73 upbm affinity estimate (log intensity, higher = more binding, comparable within an allelic series) in test [1]; 9.37 upbm affinity estimate (log intensity, higher = more binding, comparable within an allelic series) in test [2]; 8.99 upbm affinity estimate (log intensity, higher = more binding, comparable within an allelic series) in test [3]; 8.68 upbm affinity estimate (log intensity, higher = more binding, comparable within an allelic series) in [4].
Take CTCGTGCC: the binding signal in test [1] is 9.04 upbm affinity estimate (log intensity, higher = more binding, comparable within an allelic series); in test [5] it was 6.52 upbm affinity estimate (log intensity, higher = more binding, comparable within an allelic series); in test [6], 6.32 upbm affinity estimate (log intensity, higher = more binding, comparable within an allelic series); in [7] it was 6.36 upbm affinity estimate (log intensity, higher = more binding, comparable within an allelic series); in test [4], 8.84 upbm affinity estimate (log intensity, higher = more binding, comparable within an allelic series).
As for CACCCGGG, the binding signal is 9.01 upbm affinity estimate (log intensity, higher = more binding, comparable within an allelic series) in [1]; 7.01 upbm affinity estimate (log intensity, higher = more binding, comparable within an allelic series) in test [8]; 10.3 upbm affinity estimate (log intensity, higher = more binding, comparable within an allelic series) in test [9]; 10.5 upbm affinity estimate (log intensity, higher = more binding, comparable within an allelic series) in [10]; 7.11 upbm affinity estimate (log intensity, higher = more binding, comparable within an allelic series) in test [11]; 8.87 upbm affinity estimate (log intensity, higher = more binding, comparable within an allelic series) in test [4].
For ATAATACC, in test [12], the binding signal is 10.4 upbm affinity estimate (log intensity, higher = more binding, comparable within an allelic series).
As to ATTTCATA, the binding signal in test [1] was 9.65 upbm affinity estimate (log intensity, higher = more binding, comparable within an allelic series); in test [4], 10.2 upbm affinity estimate (log intensity, higher = more binding, comparable within an allelic series).
In the case of AATGATTG, the binding signal was 9.68 upbm affinity estimate (log intensity, higher = more binding, comparable within an allelic series) in [1] and 10.7 upbm affinity estimate (log intensity, higher = more binding, comparable within an allelic series) in [4].
As for GGCAGCAC, the binding signal is 9.12 upbm affinity estimate (log intensity, higher = more binding, comparable within an allelic series) in [1] and 9.12 upbm affinity estimate (log intensity, higher = more binding, comparable within an allelic series) in [4].
CCCAGCTC: the binding signal is 9.08 upbm affinity estimate (log intensity, higher = more binding, comparable within an allelic series) in test [1] and 9.08 upbm affinity estimate (log intensity, higher = more binding, comparable within an allelic series) in test [4].
On to AAGTACGA, for which the binding signal was 9.65 upbm affinity estimate (log intensity, higher = more binding, comparable within an allelic series) in [1] and 10.3 upbm affinity estimate (log intensity, higher = more binding, comparable within an allelic series) in test [4].
Regarding AAAAAAAT, the binding signal was 9.72 upbm affinity estimate (log intensity, higher = more binding, comparable within an allelic series) in test [1] and 10.2 upbm affinity estimate (log intensity, higher = more binding, comparable within an allelic series) in test [4].
In the case of AATAGTTC, the binding signal in test [1] is 9.51 upbm affinity estimate (log intensity, higher = more binding, comparable within an allelic series); in [4], 10.1 upbm affinity estimate (log intensity, higher = more binding, comparable within an allelic series).
Regarding AGTCGCCC, the binding signal in [1] was 8.98 upbm affinity estimate (log intensity, higher = more binding, comparable within an allelic series); in test [4] it was 9.09 upbm affinity estimate (log intensity, higher = more binding, comparable within an allelic series).
As to TCTCATAA, the binding signal in test [1] was 9.55 upbm affinity estimate (log intensity, higher = more binding, comparable within an allelic series); in test [4] it was 10.4 upbm affinity estimate (log intensity, higher = more binding, comparable within an allelic series).
For GCACGTGC, the binding signal in test [1] was 9.35 upbm affinity estimate (log intensity, higher = more binding, comparable within an allelic series); in test [4], 9.36 upbm affinity estimate (log intensity, higher = more binding, comparable within an allelic series).
As to CGGTAGGC, the binding signal is 9.06 upbm affinity estimate (log intensity, higher = more binding, comparable within an allelic series) in test [1] and 8.98 upbm affinity estimate (log intensity, higher = more binding, comparable within an allelic series) in test [4].
On to CCGAGCGC, for which the binding signal was 9.06 upbm affinity estimate (log intensity, higher = more binding, comparable within an allelic series) in test [1] and 9.04 upbm affinity estimate (log intensity, higher = more binding, comparable within an allelic series) in test [4].
Take GGCGGCAC: the binding signal is 9.08 upbm affinity estimate (log intensity, higher = more binding, comparable within an allelic series) in test [1] and 9.21 upbm affinity estimate (log intensity, higher = more binding, comparable within an allelic series) in test [4].
With AGCGAGGG, the binding signal is 9.04 upbm affinity estimate (log intensity, higher = more binding, comparable within an allelic series) in test [1] and 8.99 upbm affinity estimate (log intensity, higher = more binding, comparable within an allelic series) in [4].
For GGTATTAC, the binding signal in test [1] is 9.66 upbm affinity estimate (log intensity, higher = more binding, comparable within an allelic series); in [4], 10.2 upbm affinity estimate (log intensity, higher = more binding, comparable within an allelic series).
Consider TAGAATGA, for which the binding signal is 9.57 upbm affinity estimate (log intensity, higher = more binding, comparable within an allelic series) in [1] and 10.3 upbm affinity estimate (log intensity, higher = more binding, comparable within an allelic series) in test [4].
As for GAGAGGGC, the binding signal was 8.82 upbm affinity estimate (log intensity, higher = more binding, comparable within an allelic series) in test [1] and 8.79 upbm affinity estimate (log intensity, higher = more binding, comparable within an allelic series) in test [4].
Regarding CGCACACC, the binding signal was 9.16 upbm affinity estimate (log intensity, higher = more binding, comparable within an allelic series) in test [1] and 9.11 upbm affinity estimate (log intensity, higher = more binding, comparable within an allelic series) in [4].
With CTCCGAAG, the binding signal in test [1] is 9.06 upbm affinity estimate (log intensity, higher = more binding, comparable within an allelic series); in [4], 9.02 upbm affinity estimate (log intensity, higher = more binding, comparable within an allelic series).
As for AGGGAGGA, the binding signal is 9.04 upbm affinity estimate (log intensity, higher = more binding, comparable within an allelic series) in test [1] and 9.03 upbm affinity estimate (log intensity, higher = more binding, comparable within an allelic series) in test [4].
As for AATGGCTA, the binding signal is 9.56 upbm affinity estimate (log intensity, higher = more binding, comparable within an allelic series) in test [1] and 10.8 upbm affinity estimate (log intensity, higher = more binding, comparable within an allelic series) in test [4].
Take GATGCCCC: the binding signal in [1] was 9.11 upbm affinity estimate (log intensity, higher = more binding, comparable within an allelic series); in [4] it was 8.96 upbm affinity estimate (log intensity, higher = more binding, comparable within an allelic series).
Take ACCGTTAA: the binding signal in test [1] was 9.66 upbm affinity estimate (log intensity, higher = more binding, comparable within an allelic series); in [4] it was 10.6 upbm affinity estimate (log intensity, higher = more binding, comparable within an allelic series).
Consider GGGTCCGA, for which the binding signal is 9.03 upbm affinity estimate (log intensity, higher = more binding, comparable within an allelic series) in test [1] and 9.07 upbm affinity estimate (log intensity, higher = more binding, comparable within an allelic series) in test [4].
With AAGGGACC, the binding signal in test [1] was 9.07 upbm affinity estimate (log intensity, higher = more binding, comparable within an allelic series); in [4], 8.97 upbm affinity estimate (log intensity, higher = more binding, comparable within an allelic series).
Consider AATGTTGT, for which the binding signal in test [1] was 9.62 upbm affinity estimate (log intensity, higher = more binding, comparable within an allelic series); in test [4] it was 10.2 upbm affinity estimate (log intensity, higher = more binding, comparable within an allelic series).
Take CCAGTCCC: the binding signal in test [1] was 9.1 upbm affinity estimate (log intensity, higher = more binding, comparable within an allelic series); in test [4], 8.95 upbm affinity estimate (log intensity, higher = more binding, comparable within an allelic series).
TAATGGAA: the binding signal was 9.72 upbm affinity estimate (log intensity, higher = more binding, comparable within an allelic series) in test [1] and 10.8 upbm affinity estimate (log intensity, higher = more binding, comparable within an allelic series) in test [4].
Consider AGTTATTG, for which the binding signal in test [1] was 9.58 upbm affinity estimate (log intensity, higher = more binding, comparable within an allelic series); in test [4], 10.6 upbm affinity estimate (log intensity, higher = more binding, comparable within an allelic series).
As for CCCTGGGA, the binding signal in test [1] was 8.98 upbm affinity estimate (log intensity, higher = more binding, comparable within an allelic series); in test [4] it was 8.98 upbm affinity estimate (log intensity, higher = more binding, comparable within an allelic series).
AGTCCTCC: the binding signal in [1] is 9.17 upbm affinity estimate (log intensity, higher = more binding, comparable within an allelic series); in test [4], 9.06 upbm affinity estimate (log intensity, higher = more binding, comparable within an allelic series).
